Screening results deposited in PubChem by several laboratories.
Shown are actives, neighbours in structure and some others; about 5.9% of the full set was active somewhere.
NR0B1 inh: DAX1 (NR0B1) inhibitors, primary screen, cell-based, HEK293, Gal4-DAX1, luciferase luminescence. 340,000 tested, 0.99% active. inhibition, % at 6.75 µM. HEK293 Gal4-DAX1 luciferase reporter. AID 504766, 2011. Nuclear receptor subfamily 0 group B member 1 (Homo sapiens), P51843;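 active = inhibition above the mean over all tested compounds plus 3 SD, cut at about 4.2% in these data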;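 note: 0% = DAX1-transfected cells with DMSO and 100% = empty-vector control cells with DMSO; inhibition shows as a rise in luminescence from relieved DAX1 repression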
AHR act: AHR activators, primary screen, cell-based, luminescence, luciferase reporter, human; AHR-responsive luciferase reporter cells; activation, % at 5 µM; AID 2796, 2010; 320,000 tested, 2.5% active; in the data active = activation above about 47%;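 note: 0% = vehicle wells and 100% = reference agonist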
Target sequence (P35869 whole entry, looked up): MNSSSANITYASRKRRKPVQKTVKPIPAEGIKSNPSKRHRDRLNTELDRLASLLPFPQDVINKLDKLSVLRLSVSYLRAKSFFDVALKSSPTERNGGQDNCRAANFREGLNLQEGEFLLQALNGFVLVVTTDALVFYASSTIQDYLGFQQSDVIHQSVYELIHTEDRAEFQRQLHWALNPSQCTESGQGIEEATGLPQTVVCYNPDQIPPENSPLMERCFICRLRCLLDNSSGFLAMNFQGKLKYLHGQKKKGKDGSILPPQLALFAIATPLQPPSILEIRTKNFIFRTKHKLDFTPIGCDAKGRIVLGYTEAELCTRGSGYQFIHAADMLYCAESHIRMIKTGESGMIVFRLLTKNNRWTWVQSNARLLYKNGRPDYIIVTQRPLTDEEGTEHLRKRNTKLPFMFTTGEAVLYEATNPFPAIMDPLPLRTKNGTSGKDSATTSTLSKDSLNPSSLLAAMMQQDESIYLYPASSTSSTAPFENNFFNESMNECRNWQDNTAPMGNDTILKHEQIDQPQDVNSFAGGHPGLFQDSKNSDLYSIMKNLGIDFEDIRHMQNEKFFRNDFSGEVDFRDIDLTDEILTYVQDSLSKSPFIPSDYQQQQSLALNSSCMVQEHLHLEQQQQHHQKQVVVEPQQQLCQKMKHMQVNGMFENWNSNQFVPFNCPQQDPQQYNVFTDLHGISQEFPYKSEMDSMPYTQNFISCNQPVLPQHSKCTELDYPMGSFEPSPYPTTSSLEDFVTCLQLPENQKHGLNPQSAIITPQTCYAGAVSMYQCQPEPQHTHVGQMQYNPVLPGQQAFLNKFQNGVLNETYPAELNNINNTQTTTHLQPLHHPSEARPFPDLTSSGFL
HSP90 refold inh: HSP90 inhibitors, primary screen, cell lysate, luminescence | inhibition, % at 5.6 µM | Rabbit reticulocyte lysate, luciferase refolding luminescence, 3 h | AID 1789, 2009 | Heat shock protein HSP 90 (rabbit reticulocyte lysate; luciferase refolding) | 290,000 tested, 0.91% active;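 active = inhibition above the screen-wide mean plus 3 SD, computed separately per campaign, cut at about 16% in these data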;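 note: 0% = DMSO wells and 100% = 60 µM geldanamycin wells; inhibitors lower the luminescence because luciferase stays unfolded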
HSF1 inhib: HSF1 inhibitors in luciferase reporter cells, primary screen, cell-based, NIH3T3, luminescence; NIH3T3-HGL HSE-luciferase, MG132-induced, luminescence 8 h; active compounds read low; 300,000 tested, 0.77% active; activity change, negative = inhibition, % at 7.5 µM (by protocol);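 active = more than half of replicate wells show activity change below -50%, luminescence cut by over half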;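 note: luciferase reports HSF-1 transcriptional activity via heat shock element; 0% = median of DMSO wells and -100% = zero luminescence signal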
FXN GAA850 act: FXN promoter activators, primary screen, cell-based, luciferase luminescence, HEK293 lucGAA850; HEK293 lucGAA850 FXN promoter luciferase reporter, 24 h; percent of 10 µM SAHA response; activation, % at 6 µM; 360,000 tested, 0.56% active; AID 540364, 2011;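 active = activation above the average of all compounds screened plus 3 SD, cutoff fixed separately per campaign, cut at about 7.5% in these data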;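 note: 0% = DMSO wells and 100% = 10 µM SAHA wells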
HSF-1 act: HSF-1 activators, primary screen, NIH3T3-HGL cells, MG132 stress, luminescence, single point; NIH3T3-HGL HSF-1 luciferase reporter, 8 h; 100% = twice DMSO control signal; activation, % at 9 µM; 300,000 tested, 1.7% active; AID 504408, 2011;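 active = mean replicate activation of at least 50% with a set share of replicates each reaching 50%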;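 note: 0% = median of the neutral control wells and 100% = twice that signal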
GAA30 counter: GAA30 FXN promoter activators, confirmation, counter-screen for GAA850 frataxin promoter activator project, cell-based, luminescence, HEK293, lucGAA30, triplicate | activation, % at 6 µM | HEK293 lucGAA30 FXN promoter luciferase, 24 h; DMSO = 0%, 5 µM ipriflavone = 100% | shares compounds with FXN GAA850 act | 1,900 tested, 66% active | AID 588350, 2011;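 active = mean activation above the mean of solvent-only control wells plus 3 SD, cut at about 22% in these data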;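 note: counterscreen of GAA850 promoter hits where activity marks nonselective or luminescence artifacts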
FXN GAA850 conf: FXN GAA850 promoter activators in reporter cells, confirmation, cell-based, luminescence, HEK293 lucGAA850, triplicate | AID 588351, 2011 | activation, % at 6 µM | shares compounds with FXN GAA850 act | HEK293 lucGAA850 FXN promoter luciferase reporter, 24 h; 100% = activation by SAHA | 1,900 tested, 86% active;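 active = mean activation above a set limit taken from the primary screen, cut at about 8% in these data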;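 note: 0% = DMSO wells and 100% = 10 µM SAHA wells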
* hit, by the source's call; nt = not tested or not shown.

SMILES | NR0B1 inh | AHR act | HSP90 refold inh | HSF1 inhib | FXN GAA850 act | HSF-1 act | GAA30 counter | FXN GAA850 conf
Cc1nc(SCC(=O)Nc2cc(Cl)ccc2[N+](=O)[O-])nc(C)c1C | 1 | 18 | -2 | -1 | 2 | 5 | nt | nt
O=C(NC(=S)NC1CCCCCC1)c1cncc(Br)c1 | 1 | 17 | 1 | 8 | 8.3* | 21 | 95* | 33*
CCCC(C(=O)NC1CCCC1)N(Cc1ccccc1)C(=O)c1snc(C(N)=O)c1N (stereo not given) | 1 | -5 | 0 | 4 | -2 | -4 | nt | nt
CNc1nc(Nc2ccc(Br)cc2)nc(N)c1[N+](=O)[O-] | 1 | 70* | 0 | 6 | 9.1* | 34 | 91* | 42*
C/C(=N\NC(=O)c1cccs1)c1ccc2c(c1)OCO2 | nt | 29 | -4 | 35 | 7.6* | 23 | 77* | 25*
CCOc1c(Cl)cc(C(=O)NCCN2CCCCC2)cc1Cl | 0 | 3 | -2 | 5 | 13* | 23 | 9 | 6
Cc1ccccc1-c1nnc(-c2cccs2)o1 | 4 | 19 | -3 | 19 | 8.0* | 21 | 106* | 30*
Cc1cc(=O)c2c(C)nn(-c3ccccc3)c2[nH]1 | 0 | 0 | -2 | -6 | 2 | -2 | nt | nt
O=C1C=CC(=O)N1c1ccccc1N1C(=O)C=CC1=O | 4.3* | nt | nt | nt | 8.7* | nt | -117 | -35
CCN1C(=O)[C@H]2[C@@H](c3ccc(-c4ccc5c(c4)OCO5)cc3)N[C@@](Cc3ccccc3)(C(=O)OC)[C@H]2C1=O | 2 | 3 | nt | nt | 1 | nt | nt | nt
O=C(Nc1cccc(C(F)(F)F)c1)C(=O)N1CCCCC1 | -1 | 2 | -3 | 1 | 8.1* | 10 | 53* | 21*
CCc1nc2ccc(C(=O)NCCN3CCNC3=O)cn2c1N(CC)Cc1cccc(Br)c1 | nt | nt | nt | nt | 15* | nt | 15 | 7
COc1ccc(/C=C2\N=C(c3ccccc3)N(c3ccc(C(=O)O)cc3)C2=O)cc1OC | 0 | -5 | -3 | -2 | 9.3* | -18 | 41* | 23*
CC(=O)Nc1cccc(C(=O)/C=C/c2ccc(C)cc2)c1 | -1 | 3 | 13 | -47 | -7 | -59 | nt | nt
O=C(O)CCc1c(C(=O)O)[nH]c2ccccc12 | -1 | 3 | 1 | -4 | -1 | -14 | nt | nt
CCn1cc([N+](=O)[O-])c(C(=O)Nc2ccc3c(c2)OCCO3)n1 | 0 | 6 | 1 | -14 | -1 | -19 | nt | nt
CC(C)c1ccc(NC(=O)c2cccc(Br)c2)cc1 | 3 | 43 | 2 | 38 | 8.2* | 78* | 110* | 49*
COc1ccc(NC(=O)COc2ccc(/C=N/n3c(C)nnc3C)cc2OC)cc1 | -1 | 2 | -6 | 11 | 8.0* | -2 | 37* | 12*
CCCc1nnc(NC(=O)CCC(=O)N2CCN(Cc3cc(F)ccc3OC)CC2)s1 | 0 | 1 | -6 | 0 | 1 | 2 | nt | nt
CCOc1ccc(C(=O)Nc2cccc(C)n2)cc1 | -2 | 11 | 8 | 17 | 1 | 43 | nt | nt
COc1cccc(NC(=O)C2C3C=CC4(O3)C2C(=O)N(CCCN2CCCC(C)C2)C4C(=O)NC2CCCCC2C)c1 (stereo not given) | 0 | -1 | 3 | -1 | 2 | -1 | nt | nt
COc1ccc(CCNC(=O)c2cc(-c3ccco3)on2)cc1OC | -2 | 4 | -1 | -4 | 13* | 4 | 77* | 34*
Clc1ccc(C=Cc2ccccn2)c(Cl)c1 | 2 | nt | nt | nt | 7.7* | nt | 120* | 37*
COC(=O)c1cn(C(=O)OC)c2ccccc12 | 1 | 5 | -3 | -2 | 0 | 0 | nt | nt
CCSc1nnc(-c2cc(Br)ccc2NC(C)=O)c(=O)[nH]1 | -1 | 1 | 0 | 0 | 1 | -5 | nt | nt
SMILES | NR0B1 inh | AHR act | HSP90 refold inh | HSF1 inhib | FXN GAA850 act | HSF-1 act | GAA30 counter | FXN GAA850 conf
COc1ccc(-c2[nH]c3ccccc3c2SCCNC(=O)c2ccccc2)cc1 | 0 | 26 | 5 | 1 | 22* | -19 | 2 | 5
O=C(O)c1cc2ncc(-c3[nH]ncc3[N+](=O)[O-])cn2n1 | 0 | 3 | 0 | -5 | 0 | -2 | nt | nt
CCN(C[C@H]1N[C@@](C)(C(=O)OC)[C@H]2C(=O)N(Cc3ccccc3)C(=O)[C@@H]12)C(=O)Nc1ccc(Cl)cc1 | -2 | 2 | nt | nt | 14* | nt | 37* | 15*
CCc1nc2c(OCc3ccc(OC(F)F)cc3)cccn2c1N(C)C(=O)c1cccs1 | nt | nt | nt | nt | -1 | nt | nt | nt
CN(Cc1ccccc1)c1nc(N)c([N+](=O)[O-])c(Nc2cccc(F)c2)n1 | 0 | 48* | 0 | 5 | 9.6* | -5 | 27* | 17*
O=C(COc1ccc2c(c1)CCC2)NCc1cccc(Cl)c1 | 1 | 10 | 3 | 5 | 3 | -17 | nt | nt
Cc1ccc(N2C(=O)CS(=O)C(c3ccccc3)C2=O)cc1C (stereo not given) | 0 | 2 | -4 | 4 | 8.2* | -12 | 58* | 16*
Cc1cc(N/N=C/c2ccc(O)cc2O)nc(-c2ccccc2O)n1 | -3 | 12 | -2 | 6 | -2 | 10 | nt | nt
N#Cc1nc(COc2ccccc2F)oc1N1CCCCCC1 | 0 | 36 | 4 | nt | 9.6* | nt | 47* | 24*
CN(CC(=O)Nc1ccc(F)c(F)c1F)C(=O)CCc1nc2sc3c(c2c(=O)[nH]1)CCCC3 | 0 | 13 | nt | 2 | 0 | -8 | nt | nt
O=C(Nc1ccc(NC(=O)c2ccco2)nc1)c1cccc(F)c1 | 0 | -3 | 5 | 21 | 5 | 17 | nt | nt
Cn1c(=O)oc2cc(S(=O)(=O)N3CCC(C(=O)NCc4ccc(F)cc4)CC3)ccc21 | 2 | -1 | 0 | -6 | 11* | -4 | 14 | 6
O=C(Nc1ccc([N+](=O)[O-])cn1)c1cccnc1 | -1 | 1 | -5 | -5 | 1 | 6 | nt | nt
